Several values for one entry are separate records, joined by “and”; a condition that tells them apart may be missing. Equal entries are not always repeated. Activity calls are given as the source filed them.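 The calls were made as follows: active = compounds killing one labelled cell type while sparing the other, by normalised counts and ratio limits, not self-fluorescent; inactive = the rest.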

The source of these data is PubChem BioAssay.

The nature of the first assay: EMT-state selective cytotoxicity in co-culture – imaging, PC-3E GFP, TEM4-18 mCherry, primary screen (AID 1345086).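 Also: normalised mesenchymal count divided by normalised epithelial count so high means epithelial killing; cells exposed to compound for 72 h before imaging.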 The settings on record: PC-3E GFP / TEM4-18 mCherry co-culture, imaging cell counts; at 1 µM; actives lie on both sides.
`NCCc1c[nH]c2ccc(O)cc12`: the red/green cell ratio (normalised) was 1.02 (inactive).
`C[C@H]1OC(O[C@H]2[C@@H](O)CC(O[C@H]3[C@@H](O)C[C@H](O[C@H]4CC[C@]5(C)C6CC[C@]7(C)[C@@H](C8=CC(=O)OC8)[C@@H](O)C[C@]7(O)[C@@H]6CC[C@@H]5C4)O[C@@H]3C)O[C@@H]2C)C[C@H](O)C1O` (stereo not given in full): the red/green cell ratio (normalised) is 0.34 (inactive).
Same read-out and setting: next, `C[C@]12CCC3C(CC[C@H]4C[C@@H](O)CC[C@]34C)C1CCC2=O` (stereo not given in full): 0.99 (inactive); `C[C@@H]1CC(Cl)CC[C@H]1C(=O)OC(C)(C)C` (stereo not given in full): 1.02 (inactive); `C[C@]12CC[C@H](O)C[C@H]1CCC1C2CC[C@]2(C)[C@@H](C3=CC(=O)OC3)[C@@H](O)C[C@]12O` (stereo not given in full): 0.39 (active).
As to `COc1cc2c(cc1OC)[C@@]13CCN4CC5=CCOC6CC(=O)N2C1[C@H]6[C@H]5C[C@H]43` (stereo not given in full), the red/green cell ratio (normalised) is 1.35 (inactive).
Still for that read-out and setting: next, `COC[C@]12CN(C=O)C3[C@@H]4[C@H](OC)C1[C@]3(C1CC3(O)C(OC)C(O)C4(OC(C)=O)C1C3OC(=O)c1ccccc1)[C@@H](OC)C[C@H]2O` (stereo not given in full): 1 (inactive).
Same read-out and setting: with `CCSCCC(N)C(=O)O` (stereo not given) the figure was 0.84 (inactive); with `Fc1ccc(N2CCNCC2)c(F)c1`, 1.03 (inactive); with `CC(C)c1cc2c(c(O)c1O)[C@@]1(C(=O)O)CCCC(C)(C)C1CC2` (stereo not given in full), 1.17 (inactive).
The same measure, in the same setting: next, `CCCN1CCC[C@@H]2Cc3[nH]ncc3C[C@H]21`: 1.24 (inactive).

The assay is the same for the next values; noted with them: PC-3E GFP / TEM4-18 mCherry co-culture, imaging cell counts; at 1 µM; actives lie on both sides; counts scaled to control wells, 1 = unselective.
As to `CC[C@H](C)/C=C(C)/C=C/C1=CC2=C(Cl)C(=O)[C@](C)(OC(C)=O)C(=O)C2=CO1`, the red/green cell ratio (normalised) is 1 (inactive).
With `O=[N+]([O-])c1ccc(CN2CCNCC2)cc1`, the red/green cell ratio (normalised) was 0.74 (inactive).
Same read-out and setting: next, `O=C(O)COc1ccc(O)cc1`: 1.05 (inactive); `C[C@H]1COc2c(N3CCNCC3)c(F)cc3c(=O)c(C(=O)O)cn1c23`: 0.98 (inactive); `CN(CCC(N)CC(=O)N[C@H]1C=CC(n2ccc(N)nc2=O)O[C@@H]1C(=O)O)C(=N)N` (stereo not given in full): 0.77 (inactive).
Same read-out and setting: with `COc1cc(O)c2c(=O)oc3cc(O)cc(C)c3c2c1` the figure was 0.9 (inactive); with `C[N+]12CC[C@@]34c5ccccc5N5C(=O)CC6OCC=C(C1)[C@@H](CC32)[C@@H]6C54` (stereo not given in full), 1.07 (inactive); with `CCC(C)C(=O)O[C@@H]1C[C@@]2(C)[C@H](c3ccoc3)OC(=O)CC23OC2(C)OC34[C@H](OC(=O)C(C)C)C3(O)[C@@H](OC(=O)C5(C)OC5C)[C@@]5(C)C[C@]3(O)[C@@](C)([C@H]5CC(=O)OC)C14O2` (stereo not given in full), 1.06 (inactive).
The same measure, in the same setting: with `CCC(C)C1C(=O)OC(C(C)C)C(=O)N(C)C(C(C)C)C(=O)OC(C(C)C)C(=O)N(C)C(C(C)C)C(=O)OC(C(C)C)C(=O)N1C` (stereo not given) the figure was 0.98 (inactive) and 0.86 (inactive); with `C[C@@H]1CC[C@@]2(NC1)OC1CC3C4CC=C5C[C@@H](O)CC[C@]5(C)C4CC[C@]3(C)C1[C@@H]2C` (stereo not given in full), 1.02 (inactive); with `COc1cc([C@@H]2c3cc4c(cc3[C@H](OC(C)=O)C3COC(=O)[C@@H]32)OCO4)cc(OC)c1OC` (stereo not given in full), 0.81 (inactive).
Consider `C/C1=C\[C@@H](C)C/C=C/[C@H]2[C@@H]3O[C@]3(C)[C@@H](C)[C@H]3[C@H](Cc4c[nH]c5ccccc45)NC(=O)[C@]32C(=O)/C=C/C(=O)[C@@H]1O`, for which the red/green cell ratio (normalised) was 0.89 (inactive).
On the same count and under the same terms, with `c1ccc(S[C@@H]2OC3COC(c4ccccc4)OC3[C@H]3NC32)cc1` (stereo not given in full) the figure was 0.98 (inactive); with `COc1cc2c(cc1OC)[C@@]13CCN4CC5=CCOC6CC(=O)N2C1[C@H]6[C@H]5C[C@H]43` (stereo not given in full), 0.96 (inactive).
Regarding `C[N+]12CC(C[C@H]1c1cccnc1)C2`, the red/green cell ratio (normalised) was 1.02 (inactive).
Still for that read-out and setting: with `CC(C)[C@@H]1CC[C@](O)(CCl)[C@@H]2C(=O)OCC(C(=O)O)=C[C@H]21` the figure was 0.96 (inactive).
Same read-out and setting: with `CC1CC[C@]2(NC1)O[C@H]1CC3C4CC[C@H]5C[C@@H](O)CC[C@]5(C)C4CC[C@]3(C)[C@H]1[C@@H]2C` (stereo not given in full) the figure was 0.81 (inactive); with `CC[C@H]1CN2CCC1C[C@@H]2[C@H](O)c1ccnc2ccc(OC)cc12` (stereo not given in full), 0.88 (inactive).
As to `C[CH2][Hg+].O=C([O-])c1ccccc1[S-].[Na+]`, the red/green cell ratio (normalised) was 0.36 (inactive).
Still for that read-out and setting: next, `N#Cc1cc(I)c(O)c(I)c1`: 1.04 (inactive); `C[C@@H]1[C@H](O)[C@@H](C)/C=C/C=C/CC/C=C/C=C/C=C/C=C/[C@H](OC2O[C@H](C)[C@@H](O)[C@H](N)[C@@H]2O)C[C@@H]2O[C@](O)(C[C@@H](O)[C@H](O)CC[C@@H](O)C[C@@H](O)C[C@@H](O)CC(=O)O[C@H]1C)C[C@H](O)[C@H]2C(=O)O` (stereo not given in full): 0.86 (inactive).
Same read-out and setting: next, `C/C=C(\C)C(=O)O[C@H]1C[C@@H](OC(C)=O)[C@@]2(C(=O)OC)CO[C@@H]3C2[C@]12CO[C@](O)(C(=O)OC)[C@H]2[C@](C)(C12O[C@@]1(C)[C@H]1C[C@H]2OC2OC=C[C@@]21O)[C@@H]3O` (stereo not given in full): 1.21 (inactive); `CCC(C)[C@H]1O[C@]2(C=C[C@@H]1C)C[C@@H]1C[C@@H](C/C=C(\C)[C@@H](OC3C[C@H](OC)C(O[C@H]4C[C@H](OC)[C@@H](O)[C@H](C)O4)[C@H](C)O3)[C@@H](C)/C=C/C=C3\COC4[C@H](O)C(C)=C[C@@H](C(=O)O1)[C@]34O)O2` (stereo not given in full): 0.68 (inactive).
With `O=C1CC2OCC=C3CN4CC[C@]56c7ccccc7N1C5[C@H]2[C@@H]3CC46` (stereo not given in full), the red/green cell ratio (normalised) is 1.12 (inactive).
